# Assay results reported in PubChem BioAssay AID1063 (University of Pittsburgh Molecular Library Screening Center, 2008).
# In all, about 200,000 compounds went through this assay and about 18,000 (9%) were called active. The sample as a whole holds a higher share of actives than the screen did. Values without a mark were called inactive. No stated cut-off is given here; in the data, active means inhibition above about 50%; inactive means the rest. Where a SMILES comes first, the peptide text is derived from it. The star is where a group is joined. Bz = O=C(c1ccccc1)*
# Experiment: antileishmanial activity against promastigotes – primary screen (AID 1063);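 further: promastigotes grown with compound for 44 hours at 28 °C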
# Settings: Leishmania major promastigotes, resazurin fluorescence viability; at 10 µM; hits give high values
row,Compound,inhibition
1,CN(C)CCCNC(=S)NCc1ccc(Cl)cc1,-5.52%
2,Cc1noc(C)c1S(=O)(=O)N(CC(=O)Nc1ccc2c(c1)OCCO2)c1ccc(C(C)C)cc1,55.8% (active)
3,COc1ccc(CN(Cc2ccco2)S(=O)(=O)c2ccc(S(=O)(=O)N3CCCC3)cc2)cc1,-4.09%
4,Cc1cccc(-n2cc(CN3CCN(C(=O)c4ncn[nH]4)CC3)c(-c3cccc(F)c3)n2)c1,89.9% (active)
5,O=C(N/C(=C\c1ccc(F)cc1)C(=O)N1CCCCCC1)c1ccccc1,-5.92%
6,CC(=O)Nc1cccc(OCC(=O)/C=C2\N(C)c3ccccc3C2(C)C)c1,48.1%
7,COc1ccc(/C=C2/SC(=O)N(CCCCCC(=O)Nc3ccccc3C(=O)O)C2=S)cc1,-8.92%
8,CCCOc1ccc(C(=O)NCCc2ccccc2)cc1,7.66%
9,O=C(COc1ccc(NC(=O)c2ccccc2[N+](=O)[O-])cc1)c1ccc(F)cc1,-3.68%
10,O=C(NNc1cc(Cl)ccc1Cl)c1cccnc1Cl,-4.41%
11,Cc1ccc(S(=O)(=O)NC(C(=O)N2CCOCCOCCOCCOCC2)c2ccccc2)cc1 (stereo unspecified),-7.01%
12,O=C(NC(=S)N1CCN(Cc2ccccc2)CC1)c1ccccc1,14.1%
13,COCCn1c(C)cc(C(=O)CSc2ncnc3sc4c(c23)CCC4)c1C,-5.34%
14,O=[N+]([O-])c1ccc2c(c1)C(N1CCOCC1)/C(=C/C1(O)CCCCC1)O2 (stereo unspecified),-7.12%
15,COc1ccc(/C=C(\C#N)C(=O)NCCCn2ccnc2)cc1,55.7% (active)
16,CCOC(=O)Cn1c(=O)oc2cc(S(=O)(=O)N(C)Cc3ccco3)ccc21,98.7% (active)
17,CC(C)N1CCC(N2CCN(Cc3cccnc3)CC2CCO)CC1 (stereo unspecified),-2.03%
18,O=C(c1cccs1)N1CCN(C(=O)N2CCOCC2)CC1,-6.96%
19,Fc1ccccc1/C=C1\CCCC2=C1Nc1ncnn1C2c1ccccc1F (stereo unspecified),98.9% (active)
20,COCCN(CCOC)C(=S)Nc1ccccc1Cl,-4.19%
21,COc1ccc(-c2ccc(CNCCCN3CCOCC3)o2)cc1Cl,40%

row,Compound,inhibition
1,O=C(c1cncc(Br)c1)N1CCN(c2ccc([N+](=O)[O-])cc2)CC1,57.2% (active)
2,CCOC(=O)N1CCN(Cc2nc3ccc([N+](=O)[O-])cc3c(=O)n2-c2cccc(OC)c2)CC1,8.07%
3,CC(C)(C)C(=O)N(Cc1ccccc1)c1ccccn1,-4.68%
4,CCC1CCc2c(sc(NC(C)=O)c2C#N)C1 (stereo unspecified),-3.49%
5,CC(=O)Nc1ccc(NC(=O)COc2ncnc3ccccc23)cc1,-2.61%
6,COCCCN(C(=S)Nc1c(C)cc(C)cc1C)C(C)c1ccncc1 (stereo unspecified),1.38%
7,Cc1nc2cc(NCc3cccs3)ccc2n1C,9.59%
8,CS(=O)(=O)Nc1ccc(C2=NN(S(C)(=O)=O)C(c3cccs3)C2)cc1 (stereo unspecified),0.6%
9,O=C(c1ccccc1)c1ccc(OCC(O)CN2CCCC2)cc1 (stereo unspecified),31.6%
10,CC(=O)c1ccc(NC(=O)CSC(=S)N2CCCC2)cc1,-5.47%
11,O=C(NC1CCc2ccccc21)C12CN(Cc3ccccc3)CC1C(c1cccc([N+](=O)[O-])c1)=NO2 (stereo unspecified),58.3% (active)
12,COc1nc(N=C(N)N)nc2c(C)cccc12,29%
13,O=C(/C=C/c1ccc(Cl)cc1)Nc1ccc(Br)cn1,0.77%
14,COC(=O)c1ccc(NC(=O)c2ccccc2NS(=O)(=O)c2ccccc2)cc1,-3.45%
15,Cc1ccc(NC(=O)CSc2nnc(COc3ccccc3C)o2)cc1,-2.82%
16,CC1CCCN(CCOCCOc2ccccc2-c2ccccc2)C1 (stereo unspecified),98.6% (active)
17,Cc1c(C(=O)O)nnn1-c1nonc1N,-0.68%
18,CC(Sc1nnnn1C1CCCCC1)C(=O)O (stereo unspecified),-5.74%
19,CC(=O)c1ccc(S(=O)(=O)Nc2ccc(C(=O)NCC(c3ccccc3)N(C)C)cc2)cc1 (stereo unspecified),0.26%
20,CN(C)CCCNC(=O)c1ccc2[nH]c3ccccc3c2c1,13%
21,Cc1ccc(Cl)cc1NC(=O)COC(=O)CC(C)(C)C,34.5%

row,Compound,inhibition
1,Cc1ccc(S(=O)(=O)Cn2nnnc2CN2CCN(Cc3ccc4c(c3)OCO4)CC2)cc1,93.4% (active)
2,Cc1ccccc1-n1c(SCC(=O)NCc2cccs2)nnc1-c1ccncc1,53% (active)
3,COc1ccc(OCC(=O)Nc2ccc(N3CCC(C)CC3)cc2)cc1,8.72%
4,O=C(/C=C/c1ccccc1Cl)Nc1ccc(S(=O)(=O)Nc2ncccn2)cc1,-5.22%
5,Cn1cc(/C=C/c2nc3ccccc3c(=O)n2-c2cccc([N+](=O)[O-])c2)c2ccccc21,63.9% (active)
6,CC[n+]1c(C)n(-c2ccccc2)c2ccc(NC(C)=O)cc21,98.2% (active)
7,CN(Cc1nc2ccc(F)cc2[nH]1)Cc1nc(CC2CC2)no1,-4.94%
8,Brc1ccc2nc(N3CCCC3)sc2c1,17%
9,COc1ccc(/C=C/C(=O)c2cc(Br)ccc(=O)c2O)cc1,-3.91%
10,COC(=O)c1ccccc1NC(=O)C1CC(=O)N(c2ccc(OC)cc2)C1 (stereo unspecified),-10.5%
11,CSCC(NS(=O)(=O)c1ccc(C)cc1)C(=O)O (stereo unspecified),-7.96%
12,O=[N+]([O-])c1ccc(Sc2n[nH]c(-c3ccco3)n2)nc1,4.36%
13,COc1ccc2nc(SCc3ccccc3)nc(C)c2c1,-8.99%
14,CCCN(CCC)c1ccc(C(O)c2nnc(-c3ccccc3)o2)cc1 (stereo unspecified),13.2%
15,COc1ccccc1NC(=O)C1=C(C)NC(=O)NC1c1ccc(C)s1 (stereo unspecified),5.44%
16,C/C(=N\NC(=S)NCc1ccccc1)C1CCCCC1,89.9% (active)
17,O=C(NC(Cc1ccccc1)C(=O)N1CCCC1C(=O)O)c1ccccc1 (stereo not drawn) (Bz-Phe-Pro-OH; configuration not given here),-8.5%
18,Cc1cccn2c(=O)c3cc(C#N)c(=NC(=O)c4cccnc4)n(CC4CCCO4)c3nc12 (stereo unspecified),16.8%
19,O=C(Nc1ccccc1)Nc1nc2ccccc2s1,-0.32%
